This is a sample that favours compounds with a hit; in the whole collection about 0.93% have one here.
CIT2-GFP yeast = modulators of CIT2-GFP expression in yeast, primary screen, S. cerevisiae, GFP fusion, multiplex flow cytometry, MLPCN library; S. cerevisiae CIT2-GFP strain, 3 h; 100 means same as DMSO wells; GFP response vs DMSO, % at 10 µM; 0.065% of 320,000 active; AID 2029, 2009;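 active means GFP response relative to DMSO above a set limit, near the screen mean plus 3 SD, cut at about 150% in these data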;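 further: ratio of well median GFP fluorescence to mean of DMSO wells on the plate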
AGP1-GFP MLPCN = modulators of AGP1-GFP expression in yeast TOR pathway, primary screen, cell-based, multiplex flow cytometry, S. cerevisiae, MLPCN library; 3 h; GFP as percent of DMSO wells; GFP response vs DMSO, % at 10 µM; 0.02% of 320,000 active; AID 2066, 2009;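 active means GFP response relative to DMSO above a set limit, near screen average plus 3 SD, cut at about 150% in these data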;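 further: median GFP channel fluorescence of the gated AGP1 strain per well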
RPL19A-GFP yeast = RPL19A-GFP expression modulators in yeast, primary screen, cell-based, S. cerevisiae, multiplex flow cytometry, MLPCN. AID 2025, 2009. S. cerevisiae RPL19A-GFP strain, 3 h; active compounds read low. 0.3% of 330,000 active. percent response vs DMSO, % at 10 µM;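 active means percent response vs DMSO below 50%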;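 further: median channel GFP fluorescence of the barcoded RPL19A-GFP strain; lower means less RPL19A-GFP as with rapamycin TOR inhibition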
LAP4-GFP MLPCN = modulators of LAP4-GFP expression in yeast, primary screen, S. cerevisiae, multiplex flow cytometry, MLPCN library. 3 h; median GFP as percent of DMSO wells. GFP response vs DMSO, % at 10 µM. 0.34% of 320,000 active;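 active means GFP response vs DMSO above a set limit, about the screen mean plus 3 SD, cut at about 150% in these data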
MEP2-GFP yeast = modulators of MEP2-GFP levels in yeast, primary screen, S. cerevisiae, multiplex flow cytometry, MLPCN library; 0.51% of 330,000 active; S. cerevisiae MEP2-GFP strain, 3 h; 100% = DMSO control level; GFP response vs DMSO, % at 10 µM;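 active means GFP response versus DMSO above a set limit, roughly screen mean plus 3 SD, cut at about 180% in these data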;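 further: median GFP fluorescence of the barcode-gated MEP2-GFP cells per well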
LAP4 cherry2 = LAP4-GFP expression modulators in yeast, confirmation, cell-based, second cherry pick, flow cytometry; shares compounds with LAP4-GFP MLPCN; 20% of 590 active; S. cerevisiae LAP4-GFP strain, 3 h; GFP response vs DMSO, % at 10 µM;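 active means GFP signal as percent of the solvent control above about 150%, meaning raised reporter expression, limit read from the data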
MEP2 cherry2 = modulators of MEP2-GFP levels in yeast, confirmation, S. cerevisiae, flow cytometry GFP, second cherry picks; shares compounds with LAP4-GFP MLPCN; S. cerevisiae MEP2-GFP strain, 3 h; GFP response vs DMSO, % at 10 µM; 10% of 590 active; AID 2622, 2010;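 active means GFP signal above 150% of the solvent control wells, that is a rise of more than half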;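 further: median channel GFP fluorescence of all gated yeast cells per well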
RPL19A GFP CP2 = RPL19A-GFP modulators in TOR pathway yeast, confirmation, cell-based, S. cerevisiae, flow cytometry, second cherry pick. shares compounds with LAP4-GFP MLPCN. S. cerevisiae RPL19A-GFP strain, 3 h; active compounds read low; 100% means same as DMSO wells. GFP response vs DMSO, % at 10 µM. 3% of 590 active;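 active means under 65% GFP response relative to DMSO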;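 further: median GFP channel fluorescence per well over the all cells gate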
CIT2 GFP CP2 = modulators of CIT2-GFP expression in yeast, confirmation, flow cytometry, second cherry pick, single plex. 8% of 590 active. shares compounds with LAP4-GFP MLPCN. S. cerevisiae CIT2-GFP strain, 3 h; DMSO control wells read 100%. AID 2624, 2010. GFP response vs DMSO, % at 10 µM;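 active means GFP response vs DMSO above about 150%, limit read from the data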;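 further: median green fluorescence per well over all gated yeast cells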
AGP1-GFP pick2 = AGP1-GFP expression modulators, hit retest, confirmation, cell-based, flow cytometry, S. cerevisiae, cherry pick set 2 | shares compounds with LAP4-GFP MLPCN | S. cerevisiae AGP1-GFP strain, 3 h | percent response vs DMSO, % at 10 µM | 590 tested, under 10 active;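 active means over 150 percent of DMSO response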;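 further: median GFP channel fluorescence over all cells without mother daughter split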
Yeast autofluor = compound autofluorescence in yeast s288c, dose response, artefact control for yeast TOR pathway GFP screen, s288c strain | shares compounds with LAP4-GFP MLPCN | S. cerevisiae s288c, 520 nm autofluorescence, flow cytometry, 3 h; active compounds read high; zero means same as solvent-only cells | fluorescence change (kMESF span) at 33 µM | 610 tested, under 10 active | AID 2757, 2010;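 active means fluorescence span over the dose series, or activity score, above about 33, limit read from the data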
s288c autofl DR = autofluorescence of compounds in yeast s288c, dose response, artefact control for yeast TOR pathway GFP screen, primary hits, KU SAR, s288c parental. shares compounds with LAP4-GFP MLPCN. S. cerevisiae s288c parental, compound autofluorescence, flow cytometry, 3 h. fluorescence change (span) at 33 µM. 110 tested, under 10 active. AID 488829, 2010;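 active means fluorescence change span, or the activity score built from it, above 25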
TORC1 bypass = wild-type yeast growth inhibition sparing TORC1 bypass cells, mechanism study for yeast TOR pathway GFP screen, BY4741 wild type, TORC1 bypass strain; shares compounds with LAP4-GFP MLPCN; S. cerevisiae BY4741 spot growth rating, 48-72 h; active compounds read low; growth rating (0-3) at 30 µM; 120 tested, under 10 active; AID 504456, 2011;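 active means growth rating at most 1 for wild type yeast while the TORC1 bypass strain still grows fully, rated 3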
Hits are given with their value; i = inactive; nt = not tested or not shown; [ ] = remark or other dose.

SMILES	CIT2-GFP yeast	AGP1-GFP MLPCN	RPL19A-GFP yeast	LAP4-GFP MLPCN	MEP2-GFP yeast	Yeast autofluor	others
O=[N+]([O-])c1ccccc1OCC(O)CN1CCN(CC(O)COc2ccccc2[N+](=O)[O-])CC1 (configuration not stated)	i	i	i	i	i	nt
CC(=O)N[C@@H](Cc1c[nH]c2ccccc12)C(=O)OCc1cc(C(F)(F)F)cc(C(F)(F)F)c1	i	i	i	160.3	i	nt	LAP4 cherry2=i;MEP2 cherry2=i;RPL19A GFP CP2=i;CIT2 GFP CP2=i;AGP1-GFP pick2=i
Cc1ccc(NS(=O)(=O)c2c(C)[nH]c(C)c2C(=O)N2CCCC2)cc1Cl	i	i	i	i	i	nt
N/C(Cc1ccc(Cl)c(Cl)c1)=N\OC(=O)c1cccs1	i	i	i	219	i	i
Cc1ccc(SCC(=O)N(C)CC(=O)Nc2cccc(F)c2)c(C)c1	i	i	i	i	i	nt
CCCCS(=O)(=O)/C=C\C=C/S(=O)(=O)CCCC	i	i	i	172.6	i	i	LAP4 cherry2=214.4;MEP2 cherry2=i;RPL19A GFP CP2=i;CIT2 GFP CP2=i;AGP1-GFP pick2=i
C#CCOCCOCCOCCNc1nc(N2CCN(C(=O)CCCCCCCCCCNC(=O)[C@H](CCCCN)n3cc(CCCC(=O)O)nn3)CC2)nc(N2CCN(C(=O)CCCCCCCCCCNC(=O)[C@H](CCCN=C(N)N)n3cc(C[C@@H](C)CC)nn3)CC2)n1	i	i	i	177.6	i	i	LAP4 cherry2=i;MEP2 cherry2=164.7;RPL19A GFP CP2=i;CIT2 GFP CP2=i;AGP1-GFP pick2=i
COC(=O)c1cn(C(=O)c2ccc(C)c(C)c2)c2ccccc12	i	i	i	150.9	i	nt	LAP4 cherry2=i;MEP2 cherry2=i;RPL19A GFP CP2=i;CIT2 GFP CP2=i;AGP1-GFP pick2=i
O=C1C(Cl)=C(N2CCN(Cc3ccccc3)CC2)C(=O)N1c1ccccc1	i	i	i	i	i	i
O=C(NCCc1ccccc1)c1cnc2n(c1=O)CCS2	i	i	i	i	i	nt
O=C(Nc1ccc(NS(=O)(=O)c2ccc([N+](=O)[O-])cc2)cc1)c1ccco1	i	i	i	i	i	nt
CC(=O)c1cccc([N+](=O)[O-])c1	i	i	i	i	i	nt
CCOC(=O)c1nn(-c2ccc(OCC)cc2)c2nc(-c3ccco3)c(C#N)c(=O)n12	i	i	i	i	i	nt	LAP4 cherry2=i;MEP2 cherry2=i;RPL19A GFP CP2=i;CIT2 GFP CP2=i;AGP1-GFP pick2=i
Cc1c(N)cc(N)cc1C(=O)O	i	i	i	i	i	nt
COc1cccc(CN2C(=O)C(C)N(C(=O)c3c(F)cccc3F)c3ccccc32)c1 (configuration not stated)	i	i	i	i	i	nt
CC(=O)N(C1=C(Cl)C(=O)c2ccccc2C1=O)C1CCCCC1	i	i	8.2	i	i	i
COc1ccc(S(=O)(=O)N2CCC(C(=O)NCC3CCCO3)CC2)cc1Cl (configuration not stated)	i	i	i	i	i	nt
O=C(Cn1cnc2c(OCc3ccccc3)ncnc21)NCCCN1CCCC1=O	i	i	i	i	i	nt
O=C(c1ccc(Cl)cc1)N1CCN(c2cccc3[nH]ccc23)CC1	i	i	i	259	i	i
CC(C)(C)C1CCC(=NNC(=O)C(=O)NCc2ccco2)CC1 (configuration not stated)	i	i	i	i	i	nt	LAP4 cherry2=i;MEP2 cherry2=i;RPL19A GFP CP2=i;CIT2 GFP CP2=i;AGP1-GFP pick2=i
O=C(OCC(=O)N1CCN(C(=O)c2ccco2)CC1)c1cc(-c2ccccc2)nc2ccccc12	i	i	i	163.1	202.5	i	LAP4 cherry2=i;MEP2 cherry2=214.8;RPL19A GFP CP2=i;CIT2 GFP CP2=i;AGP1-GFP pick2=i
COc1ccccc1N1C(=S)N=C(Nc2c(C)cccc2C)C12CCCC2	i	i	i	i	i	nt
Cc1cccnc1Nc1nc(-c2ccccc2)cs1	i	i	i	i	i	nt
Cc1cc(Nc2cccc(F)c2)nc(NCc2ccccc2)n1	i	i	i	i	i	nt
CCOC(=O)CSC1=NC(=O)/C(=C/c2ccc(OC)cc2)S1	i	i	i	152	i	i
SMILES	CIT2-GFP yeast	AGP1-GFP MLPCN	RPL19A-GFP yeast	LAP4-GFP MLPCN	MEP2-GFP yeast	Yeast autofluor	others
O=C(COc1ccc(F)cc1Cl)Nc1nc(-c2ccccn2)cs1	i	i	i	171	i	i	s288c autofl DR=i;TORC1 bypass=i
CS/C(=N\S(=O)(=O)c1ccc(Cl)cc1)c1ccccc1	i	i	i	i	i	nt
CN(C)c1oc(/C=C/c2cccs2)nc1S(=O)(=O)c1ccccc1	i	i	i	i	i	nt	LAP4 cherry2=i;MEP2 cherry2=i;RPL19A GFP CP2=i;CIT2 GFP CP2=i;AGP1-GFP pick2=i
Cc1cccc(N=Nc2ccc(O)c3ncccc23)c1	i	i	i	165.4[may fluoresce green]	i	i	LAP4 cherry2=200.4;MEP2 cherry2=i;RPL19A GFP CP2=i;CIT2 GFP CP2=i;AGP1-GFP pick2=i
CCN1CCN(Cc2c(O)ccc3c2O/C(=C\C=C\c2ccccc2)C3=O)CC1	i	i	i	152.9	i	nt	LAP4 cherry2=i;MEP2 cherry2=i;RPL19A GFP CP2=i;CIT2 GFP CP2=i;AGP1-GFP pick2=i
O=C(OCC(=O)N1CCN(C(=O)c2ccco2)CC1)c1cc(-c2ccc(F)cc2)nc2ccccc12	i	i	i	186.8	i	i	LAP4 cherry2=i;MEP2 cherry2=201.3;RPL19A GFP CP2=i;CIT2 GFP CP2=i;AGP1-GFP pick2=i;s288c autofl DR=i;TORC1 bypass=i
COc1ccc(Cl)cc1NC(=O)CN(C)C(=O)c1cc2c(s1)CCC(C)C2 (configuration not stated)	i	i	i	i	i	nt
COc1ccc(-c2cc3nc4n(c(=O)c3s2)CCCCC4)cc1	i	i	i	i	i	nt
N/C(Cc1ccc(Cl)cc1)=N\OC(=O)c1cccc2ccccc12	i	i	i	195.7	i	i	s288c autofl DR=i;TORC1 bypass=i
OCCCn1c(C(CO)Nc2nc(-c3ccc(Cl)cc3)cs2)nc2ccccc21 (configuration not stated)	i	i	i	i	i	nt

Assay outcomes (PubChem)
